Laboratory results: PubChem BioAssay (NCI)
The panel holds about 83,000 compounds, 20% with a hit somewhere; the sample as a whole holds those more often.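 Treatment: one concentration, 48 hours, 96-well format. Scoring: percent growth, with anything below 10 considered active.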 The source made the active and inactive calls.

These compounds were tested on NCI-H23 lung (assay: NCI-60 one-dose screen, 48 h (100 = growth as untreated, 0 = no growth, -100 = all killed)). Conditions: 10 µM.
For `COc1ccc(/C=C/C(=O)c2ccc(NC(=O)CN3C(=O)NC(C)(c4ccccc4)C3=O)cc2)cc1` (stereo not drawn), the growth was 83.8% (inactive). In the case of `Cc1ccc(C(C)C)cc1NC(=O)c1ccccc1O`, the growth is reported as 11.8% (inactive). In the case of `CC1(c2ccccc2)NC(=O)N(CC(=O)Nc2ccc(C(=O)/C=C/c3ccc(Br)cc3)cc2)C1=O` (stereo not drawn), the growth is reported as 64.4% (inactive). With `C=C[C@@]12CN3CC[C@]1(O)[C@@](C(=O)OC)(CO2)c1[nH]c2ccccc2c1C3` the growth was 78% (inactive). `COc1ccc(/C=C/C(=O)c2ccc(S(=O)(=O)NCCNc3nc(Nc4ccc(F)cc4)nc(N(C)C)n3)cc2)cc1` was tested, and the growth was 44.8% (inactive). For `O=c1oc2ccccc2cc1-c1csc(N=Nc2c(O)[nH]c3ccc(Br)cc23)n1`, the growth was 61.5% (inactive). With `O=C(CSc1nnc(-c2c[nH]c3ccccc23)n1-c1ccccc1)Nc1ccc(C(=O)/C=C/c2ccccc2Cl)cc1` the growth was 36.1% (inactive). With `O=C(NO)c1ccc(-c2nc3ccc4[nH]ncc4c3c3c2CCCC3)cc1` the growth was -56.7% (active). For `CS(=O)(=O)Nc1ccc(-c2ccc3c(c2)ncn3-c2ccc(NC(=O)Nc3ccc(Br)cc3)cc2)cc1`, the growth was 3.9% (active). `O=C(CS(=O)(=O)c1oc(-c2ccc(Cl)cc2)nc1S(=O)(=O)c1ccc(Cl)cc1)N1CCOCC1` was tested, and the growth was 48.9% (inactive). In the case of `COc1cc(-c2nc3cc(Cl)c(Cl)cc3[nH]2)ccc1OCc1nnc(-c2ccc(Br)cc2)o1`, the growth is reported as 24% (inactive). For `COc1cccc(C(N)=Nc2ccc(OCCCCCCn3cncn3)cc2)c1`, the growth was 21.1% (inactive). In the case of `COc1cc2c3c(n(CCCn4ccnc4)c(=O)c2cc1OC)-c1nc2c(cc1C3=O)OCO2`, the growth is reported as 20% (inactive). `Cc1ccc(/C=C/C(=O)c2ccc(NC(=O)CSc3nnc(-c4c[nH]c5ccccc45)n3-c3ccccc3)cc2)cc1` was tested, and the growth was 74.3% (inactive). In the case of `O=C(CSc1nnc(-c2ccc3nc(-c4ccccc4)[nH]c3c2)o1)Nc1ccc(Br)cc1`, the growth is reported as 54.2% (inactive). `O=C(CNc1nc(-c2ccccc2)cs1)Nc1ccccc1` was tested, and the growth was -86.4% (active). With `O=C(/C=C/Nc1ccc(F)cc1F)c1ccc2c(c1)Nc1ccccc1S2` the growth was 70.3% (inactive). In the case of `COc1cc(Cn2c(C(F)(F)F)cc3c(Cl)ncnc32)ccn1`, the growth is reported as -66.6% (active). With `COc1ccc(-c2cc(C(=O)N=Nc3c(O)[nH]c4ccc(F)cc34)c3ccccc3n2)cc1` the growth was 44.4% (inactive). With `O=C(Nc1ccccc1)Nc1nc2ccccc2s1` the growth was 78.5% (inactive). In the case of `O=C(CSc1nnc(-c2ccc3nc(-c4ccccc4)[nH]c3c2)o1)Nc1ccc(Cl)cc1`, the growth is reported as 21.4% (inactive). In the case of `CCOc1ccc(Nc2nc3ccccc3nc2Nc2ccc(OCC)cc2)cc1`, the growth is reported as 55.2% (inactive). For `CNC(=O)c1cc(-c2ccc(NC(=O)Nc3ccc(C)cc3)cc2)nc2cccnc12`, the growth was 101% (inactive). `NC(=Nc1ccc(OCCCCCCCCn2ccnn2)cc1)c1ccccc1` was tested, and the growth was 20.1% (inactive). In the case of `Cc1ccc(C(=O)Nc2ccc(-n3c(C)nc4c(cnn4-c4ccccc4)c3=O)cc2)cc1`, the growth is reported as 53.6% (inactive). For `COc1ccc(-c2cc(-c3cc(C(=O)c4ccccc4)n4ccc(C)cc34)nc(N)c2C#N)cc1`, the growth was 55% (inactive). In the case of `C[C@H]1[C@H](C)CC[C@]2(COC(=O)CCC(=O)NCC#CCN3CCNCC3)CC[C@]3(C)C(=CC[C@@H]4[C@@]5(C)CCCNC(C)(C)[C@@H]5CC[C@]43C)[C@H]12`, the growth is reported as 44.1% (inactive). In the case of `O=c1[nH]c2ccc(Cl)cc2cc1CSc1ccc(Nc2nccc(-c3ccc(Cl)cc3)n2)cc1`, the growth is reported as 62.1% (inactive). For `COc1ccc(-c2cc(C(=O)N=Nc3c(O)[nH]c4ccccc34)c3ccccc3n2)cc1`, the growth was -36.4% (active). In the case of `COc1ccc(-c2nc(S(=O)(=O)c3ccc(C)cc3)c(S(=O)(=O)CC(=O)N(C)Cc3ccccc3)o2)cc1`, the growth is reported as 44% (inactive). `COc1ccc(C(C)=C(c2ccc(OCCCN(C)C)cc2)c2ccc(OCCCN(C)C)cc2)cc1` was tested, and the growth was -95.6% (active). In the case of `COc1cc2c3c(n(CCCNCCO)c(=O)c2cc1OC)-c1nc2c(cc1C3=O)OCO2`, the growth is reported as -45% (active). `c1ccc(C(=C(c2ccc(OCCN3CCCCC3)cc2)c2ccc(OCCN3CCCCC3)cc2)C2CCCC2)cc1` was tested, and the growth was -81% (active). `O=C(CSc1nnc(-c2c[nH]c3ccccc23)n1-c1ccccc1)Nc1ccc(C(=O)/C=C/c2ccc(Cl)cc2)cc1` was tested, and the growth was 61.5% (inactive). For `COc1cnc2c(c1)C(=O)c1c-2n(CCCNC(C)C)c(=O)c2cc(OC)c(OC)cc12`, the growth was 26.9% (inactive). In the case of `COc1ccc(NC(=O)CSc2nnc(-c3ccc4nc(-c5ccc(Cl)cc5)[nH]c4c3)o2)cc1`, the growth is reported as -9.49% (active). With `CN(CCO)c1oc(-c2ccccc2)nc1[P+](c1ccccc1)(c1ccccc1)c1ccccc1` the growth was -5.17% (active). In the case of `CN1CCc2c(sc3ncnc(N/N=C/c4ccc5ccccc5c4)c23)C1`, the growth is reported as 66.1% (inactive).
